In PubChem BioAssay (NCATS) one finds max response, Potency and outcome data, which are given here for 14 compounds.

One test relates to CRL-7250. Kind of test: Cytotoxic Profiling of Annotated Libraries Using Quantitative High-Throughput Screening (AID 1296008). For max response: % is set by controls: 0 for no effect and ±100 for the full control effect. Note: nearly all actives have a fitted effect of over 60% in size. Note: potency is the fitted concentration of half-maximal effect. Particulars: Five cell lines viability, CellTiter-Glo ATP luminescence, 48-72 h; max response: hits give low values. An outline of the steps:
(§1)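 Compounds were pin-transferred onto cells and incubated 48 or 72 hr at 37 degree Celsius, 95% humidity. CellTiter-Glo was added, plates sat 10 min at room temperature, then ATP-coupled luminescence was imaged as the viability read-out.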
A general note: Cellular ATP, detected with luciferase, serves as a proxy for viable cell number.

The subject of a further test is HEK293. The test is described as above. Particulars: Five cell lines viability, CellTiter-Glo ATP luminescence, 48-72 h; max response: hits give low values. In a few lines: as §1
The test system of test [1] is HaCat. The test is described as above. Particulars: Five cell lines viability, CellTiter-Glo ATP luminescence, 48-72 h; max response: hits give low values. An outline of the steps:
as §1

The subject of a further test is NIH3T3. The test is described as above. The settings on record: Five cell lines viability, CellTiter-Glo ATP luminescence, 48-72 h; max response: hits give low values. In a few lines:
as §1

In another test the test system is CAOV3. Put plainly: Primary qHTS to identify gynecologic anti-cancer compounds using libraries of approved drugs and bioactive compounds (AID 1345084). Note: nearly all actives have a fitted effect of over 55% in size. Note: potency is the fitted concentration of half-maximal effect. Particulars: Gynecologic cancer cell panel viability, ATPlite luminescence, 48 h; series mostly up to 57.5 µM. In a few lines: (§2)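 Luminescence from the ATPlite ATP-monitoring reagent indicates viable cell number; lower signal means cytotoxicity. Cells received compound 16 h after seeding and were exposed for 48 h across five concentrations.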
On the technique in general: qHTS replaces the single test concentration by a dilution series.

For a further test, the system named is Es-2. The description is as above. Particulars: Gynecologic cancer cell panel viability, ATPlite luminescence, 48 h; series mostly up to 57.5 µM. In a few lines:
as §2

The test system of a further test is HeLa. The test is described as above. The settings on record: Gynecologic cancer cell panel viability, ATPlite luminescence, 48 h; series mostly up to 57.5 µM. In a few lines:
as §2

The next test deals with Hek293T. Described as above. Particulars: Gynecologic cancer cell panel viability, ATPlite luminescence, 48 h, control line for the selectivity index; series mostly up to 57.5 µM. An outline of the steps:
as §2

The test system of another test is C33A. The test is described as above. The settings on record: Gynecologic cancer cell panel viability, ATPlite luminescence, 48 h; series mostly up to 57.5 µM. An outline of the steps:
as §2

A further test deals with CASKI. The description is as above. The settings on record: Gynecologic cancer cell panel viability, ATPlite luminescence, 48 h; series mostly up to 57.5 µM. An outline of the steps: as §2
The next test has as its system OV90. The description is as above. The settings on record: Gynecologic cancer cell panel viability, ATPlite luminescence, 48 h; series mostly up to 57.5 µM. An outline of the steps: as §2
The next test concerns PA-1. Described as above. Particulars: Gynecologic cancer cell panel viability, ATPlite luminescence, 48 h; series mostly up to 57.5 µM. An outline of the steps:
as §2

In the next test the test system is JEG-3. Described as above. The settings on record: Gynecologic cancer cell panel viability, ATPlite luminescence, 48 h; series mostly up to 57.5 µM. An outline of the steps:
as §2

Test [2] relates to HACAT. Kind of test: qHTS assay to identify novel small-molecules to repurpose for Merkel cell carcinoma treatment (AID 1296009). Note: nearly all actives have a fitted effect of over 60% in size. The settings on record: MCC and control cell lines, CellTiter-Glo viability, 72 h; at 44.8 µM (top of the series) unless noted. In a few lines:
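Luminescence from CellTiter-Glo, read 10 min after addition at room temperature, reported viability following a 72 hr, 37 degree celsius treatment with NPC or MIPE compounds in titration; values normalized to plate controls.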

Each structure is given as a SMILES string. “And” between values parts separate entries of the source, which are not always exact repeats. Equal entries are not always repeated. Records with an inconclusive call do not appear. Values without a mark were called inactive. The source made the active and inactive calls. Calls come from the whole dose curve; as a rule, active = well fitted curve in the direction sought with a large enough effect; inconclusive = small, poorly fitted or top-dose-only effect, or another doubt; inactive = no such curve, though single readings can be large; an effect the other way counts as inactive or inconclusive.

Turning to `Cc1nc(-c2cn3c(n2)-c2ccc(-c4cnn(C(C)(C)C(N)=O)c4)cc2OCC3)n(C(C)C)n1`, the max response with CRL-7250 was 4.52%. Also, the Potency is 6.51 µM (active) in the test on HEK293; 2.91 µM (active) with HaCat [1]; 5.17 µM (active) with NIH3T3; 35.5 µM (active) in the test with CAOV3; 15.8 µM (active) in the test with Hek293T. In addition, the Potency result with Es-2 and in the test on HeLa was “inactive” in each case.

As for `C=C[C@@]12COC(=O)C(=C)[C@@H]1[C@@H](O)[C@H](C(=C)C(=O)OC)[C@@H](O)C2`, the max response is -65.9% in the test on CRL-7250, -86.5% with HEK293, -29% in the test with HaCat [1] and -16.2% in the test with NIH3T3. Also, the Potency result with C33A, in the test on CAOV3, in the test on CASKI, with Hek293T and with OV90 was “inactive” each time.

With `CC[C@@H](C)Nc1cc(C(=O)NC2CC3CCC(C2)N3c2ccc(C(=O)C3CC3)cn2)c(C)cc1C(N)=O` (stereo partly drawn), the Potency was 0.259 µM (active) in the test with CRL-7250; 0.13 µM (active) with HEK293; 0.184 µM (active) in the test on HaCat [1]; 0.206 µM (active) in the test with NIH3T3; 0.316 µM (active) in the test on OV90; 0.355 µM (active) in the test with PA-1.

For `C=C(C)C(=O)OC1CC2(C)OC(=CC2=O)C(=C)CC2OC(=O)C(=C)C12` (stereo not drawn), the Potency is 3.21 µM (active) in the test on CRL-7250; 0.718 µM (active) with HEK293; 5.08 µM (active) with HaCat [1]; 2.86 µM (active) in the test on NIH3T3; 4.47 µM (active) in the test on Es-2; 6.31 µM (active) in the test on Hek293T. In addition, in the test with PA-1, the Potency was 7.94 µM (active). In addition, the Potency result with CASKI, with HeLa and with JEG-3 was “inactive” throughout.

Turning to `O=C1NC(=O)C(c2cnc3ccccn23)=C1c1cn2c3c(cc(F)cc13)CN(C(=O)N1CCCCC1)CC2`, the Potency was 46.1 nM (active) and 33.1 nM (active) in the test on CRL-7250; 0.295 µM (active) with HEK293; 17.8 µM (active) in the test with PA-1. In addition, the compound was classed as inactive in the test on HaCat [1] and in the test on HACAT [2]. Besides, the Potency result in the test on C33A, in the test on CASKI, in the test on Es-2, with HeLa, with Hek293T and with JEG-3 was “inactive” each time. For the same compound, in the test on OV90, the Potency entry was “inactive”.

With `CC#CC(=O)Nc1ccc2ncnc(Nc3cccc(Br)c3)c2c1`, the Potency is 6.51 µM (active) in the test on CRL-7250; 3.66 µM (active) in the test on HEK293; 0.0326 µM (active) in the test on HaCat [1]; 11.2 µM (active) in the test on C33A; 8.91 µM (active) in the test on CASKI; 14.1 µM (active) in the test on Es-2. Moreover, the Potency with PA-1 is 7.94 µM (active). For the same compound, the Potency entry with JEG-3 and in the test with OV90 was “inactive” in each case.

`COC(=O)C1=COC(O[C@@H]2O[C@H](CO[C@@H]3O[C@H](COC(=O)/C=C\c4ccc(O)cc4)[C@@H](O)[C@H](O)[C@H]3O)[C@@H](O)[C@H](O)[C@H]2O)C2C(CO)=CCC12` (stereo partly drawn): the max response in the test on CRL-7250 is -64.3%; in the test with HEK293, -82.6%; in the test with NIH3T3, -28.7%. Also, the Potency entry with C33A, in the test with CAOV3 and with OV90 was “inactive” throughout.

In the case of `CNC(=O)[C@@H](c1ccccc1)N1CCc2cc(OC)c(OC)cc2[C@@H]1CCc1ccc(C(F)(F)F)cc1`, the max response was -4.36% in the test on CRL-7250 and -22.6% in the test with NIH3T3. Also, the Potency in the test with HEK293 was 16.4 µM (active). Moreover, the Potency result in the test on C33A, with CAOV3, in the test with CASKI, with Es-2, in the test on HeLa and in the test with Hek293T was “inactive” throughout. The Potency result in the test with JEG-3, with OV90 and with PA-1 was “inactive” each time.

`COc1cc(NC(=O)c2cccc(-n3cc(NC(=O)Nc4cccc(C)c4)cn3)c2)cc(OC)c1OC`: the call with CRL-7250 was inactive. Also, the Potency in the test with HEK293 was 9.2 µM (active). Further, the max response with HaCat [1] is 3.54%. In addition, the Potency result with OV90 and with PA-1 was “inactive” throughout.

As for `COC1CC/C=C(\C)C(=O)Nc2cc(O)cc(c2)CC(C)CC(OC)C(O)C(C)/C=C(\C)C1OC(N)=O` (stereo not drawn), the Potency in the test on CRL-7250 is 3.17 µM (active); in the test with HEK293, 2.52 µM (active); in the test with HaCat [1], 7.09 µM (active); in the test with OV90 it was 8.91 µM (active). The Potency entry in the test with Es-2 and with HeLa was “inactive” throughout.

On to `CC(C)S(=O)(=O)NC[C@H](C)c1ccc(-c2ccc(CCNS(C)(=O)=O)cc2)cc1`, for which the values for the Potency in the test with CRL-7250, in the test on HEK293 and in the test with Hek293T were 4.61 µM (active), 5.8 µM (active) and 8.91 µM (active), respectively. Besides, the max response in the test with HaCat [1] was 2.78%. Also, the Potency result in the test with CAOV3, in the test on Es-2, in the test with HeLa, in the test with JEG-3 and with PA-1 was “inactive” throughout.

Turning to `COc1cc2nc(C3CC3)nc(N3CCN(c4ccccc4OC)CC3)c2cc1OC`, the figures for the max response in the test with CRL-7250 and with HaCat [1] were -2.72% and -4.62%, respectively. In addition, the Potency in the test on HEK293 was 18.4 µM (active). Moreover, the Potency result in the test on C33A, in the test with CAOV3, in the test on CASKI, with Es-2, with HeLa and in the test with Hek293T was “inactive” in each case. Also, the Potency result with JEG-3, with OV90 and with PA-1 was “inactive” each time.

Turning to `C#CC(=O)N(c1ccc(OC)cc1OC)C(C(=O)NCC(=O)OCC)c1cccs1` (stereo not drawn), the Potency in the test with CRL-7250 is 0.206 µM (active); in the test on HEK293, 0.259 µM (active); with NIH3T3 it was 0.164 µM (active); with C33A it was 5.01 µM (active); in the test with CAOV3, 1.78 µM (active); with CASKI, 22.4 µM (active). Besides, the Potency with Es-2 is 1.41 µM (active); in the test on JEG-3, 15.8 µM (active); in the test with PA-1, 1.58 µM (active).

On to `Cc1cc(C(=O)Nc2cc(Nc3ccc4c(/C=C/c5ccccn5)n[nH]c4c3)ccc2F)n(C)n1`, for which the Potency in the test with CRL-7250 is 18.4 µM (active); in the test on HEK293 it was 11.6 µM (active); in the test on NIH3T3, 0.731 µM (active). Further, the Potency entry with C33A, in the test with CAOV3, in the test on CASKI, in the test with Es-2, in the test with HeLa and in the test on JEG-3 was “inactive” each time. In the test with OV90, the Potency entry is “inactive”.
